From PubChem BioAssay come the findings set out here.

Where “and” joins values, the source holds several entries; their conditions need not be identical. Identical values can stand only once. Calls of active or inactive are those of the source.

Assay [1] deals with Human papillomavirus type 1a protein E7 (residues 44-93). Briefly: small molecules binding HPV E7 44-93 – biochemical, small-molecule microarray, residues 44-93, 635 nm fluorescence, primary screen (AID 1108).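 Note: E7 fragment applied at 1 µg/mL in TBST for 1 h at 4 C; score combines spot fluorescence with its signal to noise ratio.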 The conditions noted are these: fluorescence 635 nm, higher = more signal.
The nature of assay [2]: hepatitis C replication reporter changes, two-sided – Huh7 cells, luciferase reporter, HCV replication inhibitor project, primary screen (AID 1109).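 Note: huh7 hepatoma cells harbouring a luciferase neomycin HCV replicon reporter; luciferase luminescence as measure of HCV replicon replication; test concentration not given here.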 The settings on record: Huh7 HCV replicon luciferase reporter, 48 h; higher = more signal.
Assay [3] concerns the target Left-right determination factor 2 (Homo sapiens) (UniProt O00292). Briefly: small molecules binding LEFTY2 protein – biochemical, small-molecule microarray, 635 nm fluorescence scan, primary screen (AID 1110). The settings on record: higher = more signal.
Assay [4] has as its target Calmodulin-1 (Homo sapiens) (UniProt P0DP23). Briefly: small molecules binding calmodulin-1 with EGTA – biochemical, small-molecule microarray, Cy5-labelled CALM1, profiling panel (AID 1111).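 Note: labelled calmodulin applied in Tris saline Tween buffer holding calcium plus EGTA and DTT.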 The settings on record: Cy5-CALM1 binding fluorescence, higher = more signal.
For assay [5] the target is unchanged. Briefly: small molecules binding Ca-loaded calmodulin-1 – biochemical, small-molecule microarray, Cy5-labelled CALM1, plus calcium, artefact control for SMM control-protein annotation, profiling panel (AID 1112).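 Note: score merges spot fluorescence with signal to noise from triplicate slides.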 The conditions noted are these: Cy5-CALM1 binding fluorescence, higher = more signal.
Assay [6] can be described thus: probe aWnt5a binding to arrayed compounds – biochemical, biotinylated probe, 635/667 nm fluorescence, primary screen (AID 1113).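 Note: score merges 667 nm fluorescence intensity with signal-to-noise per printed feature.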 The settings on record: small-molecule microarray, higher = more signal.
Assay [7] can be described thus: probe aShh binding to arrayed compounds – biochemical, biotinylated probe, 635/667 nm fluorescence, primary screen (AID 1114).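 Note: probe is biotin-labelled aShh protein from a stem cell growth factor screen; measures binding of labelled protein to compounds printed on the slide; score merges feature fluorescence at 667 nm with signal-to-noise.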 The settings on record: small-molecule microarray, higher = more signal.
Assay [8] in a line: probe aNog binding to arrayed compounds – biochemical, biotinylated probe, 635/667 nm fluorescence, primary screen (AID 1115).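 Note: probe is biotinylated aNog protein used at 0.15 µg/mL for 1 h at 4 C; z-score combines 667 nm fluorescence of each spot with its signal to noise.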 The conditions noted are these: small-molecule microarray, higher = more signal.
The target in assay [9] is Torsin-1A-interacting protein 1 (Homo sapiens) (UniProt Q5JTV8). Briefly: compound microarray binding of lysate hLAP1 – cell lysate, small-molecule microarray, COS7 lysate, 635/667 nm fluorescence, primary screen (AID 1116). The settings on record: 635 nm fluorescence, higher = more signal.
Assay [10] deals with Alpha-bungarotoxin (Bungarus multicinctus) (UniProt P60615). Briefly: compounds binding labelled alpha-BTX control protein – biochemical, small-molecule microarray, Alexa647 label, 635/667 nm fluorescence, artefact control for SMM control protein annotation, profiling panel (AID 1117). The conditions noted are these: alpha-BTX-A647 binding fluorescence, higher = more signal.
Assay [11] addresses Albumin (Bos taurus) (UniProt P02769). Briefly: compounds binding labelled BSA control protein – biochemical, small-molecule microarray, Alexa647 label, 635/667 nm fluorescence, artefact control for SMM control protein annotation, profiling panel (AID 1118).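 Note: score merges 667 nm emission intensity and signal-to-noise per printed compound spot.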 The conditions noted are these: BSA-A647 binding, fluorescence 635 nm, higher = more signal.
Assay [12] can be described thus: probe aXIP binding to arrayed compounds – biochemical, NeuroSMM set, 635/667 nm fluorescence, primary screen (AID 1119).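 Note: probe is the protein aXip251-270 applied at 1 µg/mL to compound-printed slides; binding of probe to printed compounds measured as 667 nm fluorescence plus signal to noise.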 The settings on record: small-molecule microarray, higher = more signal, called active from +8 up or from −8 down.
The nature of assay [13]: probe aNOTCH3 binding on compound microarray – biochemical, small-molecule microarray, 635/667 nm fluorescence, primary screen (AID 1120).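 Note: probe is a biotin-tagged antibody raised against NOTCH3 rather than NOTCH3 protein; score merges spot fluorescence near 667 nm with spot signal to noise.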 The conditions noted are these: higher = more signal.
Assay [14] is described as follows: probe aNOTCH2 binding on compound microarray – biochemical, small-molecule microarray, 635/667 nm fluorescence, primary screen (AID 1121).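 Note: score merges feature fluorescence read at 667 nm with its signal to noise.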 The settings on record: higher = more signal.
Assay [15] deals with Carbonic anhydrase 2 (Homo sapiens) (UniProt P00918). Briefly: compounds binding carbonic anhydrase 2 – biochemical, small-molecule microarray, Alexa647-labelled CAII, profiling panel (AID 1122). The conditions noted are these: CAII-A647 binding fluorescence, higher = more signal.
The nature of assay [16]: COS7 lysate on small-molecule microarray, probe aHis, 635 nm (AID 1123).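 Note: z-score combines 667nm fluorescence intensity with signal-to-noise per printed compound spot.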 The conditions noted are these: COS7 cell lysate, fluorescence, higher = more signal.
Assay [17] in a line: probe aLAP1 signal on lysate-treated microarray – cell lysate, small-molecule microarray, COS7 lysate, primary screen (AID 1124).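 Note: lysate comes from COS7 cells expressing LAP1 and is applied at 0.3 µg/mL; score merges spot fluorescence near 667 nm with signal-to-noise over triplicate slides.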 The conditions noted are these: probe aLAP1, fluorescence, higher = more signal.
For assay [18], the system named is Sam68 (KHDRBS1). Briefly: compounds binding KHDRBS1 protein – biochemical, small-molecule microarray, 635 nm fluorescence, primary screen (AID 1125).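 Note: score merges 667 nm channel intensity with signal to noise over triplicate slides.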 The settings on record: higher = more signal.
The test system of assay [19] is Chordin-like protein 2 (CHRDL2). Briefly: compounds binding chordin-like 2 – biochemical, small-molecule microarray, 635 nm fluorescence, primary screen (AID 1126).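 Note: printed compound slides probed with Chrdl2 protein at 4 µg/mL for 1 h at 4 C; score merges 667 nm emission intensity with signal to noise over three replicate slides.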 The conditions noted are these: fluorescence 635 nm, higher = more signal.
Assay [20] concerns the target Concanavalin-A (Canavalia ensiformis) (UniProt P02866). Briefly: compounds binding concanavalin A lectin – biochemical, small-molecule microarray, Alexa647 label, 635 nm, artefact control for SMM control protein annotation, primary screen (AID 1127).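 Note: z combines 667 nm emission intensity with signal-to-noise across three replicate slides.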 The settings on record: ConA-A647 binding fluorescence, higher = more signal.

Albumin (Bos taurus), sequence (P02769 whole entry, looked up): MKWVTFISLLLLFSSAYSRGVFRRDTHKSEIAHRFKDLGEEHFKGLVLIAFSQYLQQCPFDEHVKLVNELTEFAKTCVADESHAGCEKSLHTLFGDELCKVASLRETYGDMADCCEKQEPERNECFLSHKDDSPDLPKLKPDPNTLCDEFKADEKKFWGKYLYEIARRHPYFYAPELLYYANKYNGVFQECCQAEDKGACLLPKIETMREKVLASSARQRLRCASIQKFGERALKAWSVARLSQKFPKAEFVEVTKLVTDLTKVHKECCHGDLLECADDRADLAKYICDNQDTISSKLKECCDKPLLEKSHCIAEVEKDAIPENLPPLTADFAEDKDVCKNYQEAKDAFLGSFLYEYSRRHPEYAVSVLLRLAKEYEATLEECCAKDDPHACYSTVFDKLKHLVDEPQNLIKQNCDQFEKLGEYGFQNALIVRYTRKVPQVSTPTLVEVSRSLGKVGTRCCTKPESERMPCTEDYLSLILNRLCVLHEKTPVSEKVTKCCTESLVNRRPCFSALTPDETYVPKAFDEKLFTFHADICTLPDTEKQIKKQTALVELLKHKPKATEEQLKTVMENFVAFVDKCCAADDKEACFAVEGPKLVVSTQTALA
Concanavalin-A (Canavalia ensiformis), sequence (P02866 whole entry, looked up): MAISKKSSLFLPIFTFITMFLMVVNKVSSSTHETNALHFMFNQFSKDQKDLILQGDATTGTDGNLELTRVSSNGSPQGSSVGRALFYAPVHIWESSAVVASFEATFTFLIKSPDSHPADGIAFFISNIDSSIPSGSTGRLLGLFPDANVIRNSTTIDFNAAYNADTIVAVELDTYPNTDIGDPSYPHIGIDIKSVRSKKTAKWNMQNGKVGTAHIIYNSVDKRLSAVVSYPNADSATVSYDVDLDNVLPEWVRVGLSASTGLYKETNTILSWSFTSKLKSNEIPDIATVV
Alpha-bungarotoxin (Bungarus multicinctus), sequence (P60615 whole entry, looked up): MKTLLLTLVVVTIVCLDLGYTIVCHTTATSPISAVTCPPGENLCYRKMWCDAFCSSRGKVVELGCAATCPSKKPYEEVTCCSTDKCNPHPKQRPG
Torsin-1A-interacting protein 1 (Homo sapiens), sequence (Q5JTV8 whole entry, looked up): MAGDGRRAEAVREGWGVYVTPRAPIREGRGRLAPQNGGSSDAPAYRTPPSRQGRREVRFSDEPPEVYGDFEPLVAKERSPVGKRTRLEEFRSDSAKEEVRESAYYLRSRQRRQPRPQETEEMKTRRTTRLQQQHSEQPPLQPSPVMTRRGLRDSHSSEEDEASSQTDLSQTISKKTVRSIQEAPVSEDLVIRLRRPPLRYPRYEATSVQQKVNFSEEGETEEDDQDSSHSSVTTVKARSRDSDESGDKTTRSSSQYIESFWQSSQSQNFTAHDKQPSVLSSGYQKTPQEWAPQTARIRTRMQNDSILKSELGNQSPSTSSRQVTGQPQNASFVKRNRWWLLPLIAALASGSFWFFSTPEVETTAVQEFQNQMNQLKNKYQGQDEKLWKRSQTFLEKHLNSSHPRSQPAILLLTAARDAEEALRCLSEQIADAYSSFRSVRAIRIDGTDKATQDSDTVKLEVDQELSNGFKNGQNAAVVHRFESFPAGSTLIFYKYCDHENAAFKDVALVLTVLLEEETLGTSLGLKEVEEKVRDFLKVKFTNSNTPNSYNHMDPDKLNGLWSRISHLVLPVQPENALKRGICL
Left-right determination factor 2 (Homo sapiens), sequence (O00292 whole entry, looked up): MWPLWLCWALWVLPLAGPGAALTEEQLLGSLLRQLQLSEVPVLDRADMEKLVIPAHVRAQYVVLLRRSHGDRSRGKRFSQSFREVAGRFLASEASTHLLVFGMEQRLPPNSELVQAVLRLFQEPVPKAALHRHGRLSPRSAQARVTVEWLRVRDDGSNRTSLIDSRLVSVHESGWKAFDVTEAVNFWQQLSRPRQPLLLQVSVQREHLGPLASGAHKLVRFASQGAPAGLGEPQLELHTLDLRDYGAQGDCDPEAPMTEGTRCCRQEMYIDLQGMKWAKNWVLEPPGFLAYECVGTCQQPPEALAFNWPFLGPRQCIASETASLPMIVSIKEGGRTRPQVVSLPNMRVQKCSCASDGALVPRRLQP

With `C=CCN(C(=O)C1N(CCCCCCO)C(=O)C2C(C(=O)O)C3C=CC21O3)c1ccc(OC)cc1` (stereo not given), the composite z-score was -0.862 and -1.21 in assay [1]; -3.9 and -3.75 in assay [3]; -0.0411 and -1.13 in assay [4]; 0.734 and 0.0742 in assay [5]; -0.224 and -0.124 in assay [6]; -0.0011 and 0.551 in assay [7]. Moreover, the composite z-score in assay [8] is 0.692 and 0.838; in [9], 2.83 and 1.74; in [10], -2.05 and -1.37; in assay [11], -0.547 and -1.14; in assay [13], -0.577 and -0.287; in assay [14], -0.0345 and -0.0148. Also, the composite z-score was 0.981 and 0.391 in assay [15]; 3.24 and 2.93 in [16]; 1.44 and 0.066 in [17]; -0.931 and -2.13 in assay [18]; -2.65 and -2.43 in assay [19]; -0.941 and -2.04 in assay [20]. Besides, the z-score in assay [2] was -0.67 and -0.824. In addition, the composite Z-score in assay [12] is -0.344 (inactive) and -0.542 (inactive).
Take `COC(=O)C1=C(C)N(Cc2ccccc2)[C@]23O[C@](C(=O)OC)(C(=O)N2[C@@H]1c1ccccc1)[C@H]1CCCC(=O)[C@H]13`: the composite z-score is -0.525 and 0.155 in [1]; 0.877 and 0.588 in assay [3]; -0.127 and -0.222 in assay [4]; 0.0491 and -0.499 in [5]; -0.0792 and -0.0462 in assay [6]; -0.0146 and -0.0553 in assay [7]. Further, the composite z-score is -0.275 and -0.367 in assay [8]; 0.206 and 0.139 in [9]; 0.787 and 0.0026 in assay [10]; -0.0265 and -0.0851 in assay [11]; 0.19 and -0.136 in assay [13]; -0.0116 and -0.0649 in assay [14]. In addition, the composite z-score was 0.311 and -0.0597 in [15]; 0.685 and -0.0027 in assay [16]; 0.26 and -0.0668 in assay [17]; 0.174 and 0.227 in assay [18]; 0.228 and 0.551 in assay [19]; 1 and 0.279 in assay [20]. Besides, the z-score in assay [2] is -3.35 and -1.15. In addition, in [12], the composite Z-score was -0.138 (inactive) and -0.0964 (inactive).
Take `C=CC[C@@H](O)c1ccc(OCCO)cc1`: the composite z-score is -1.68 and -0.85 in assay [1]; -0.301 and -1.81 in assay [3]; -1 and -1.27 in assay [4]; -0.166 and -0.74 in assay [5]; -0.184 and -0.247 in assay [6]; -0.138 and -0.0626 in assay [7]. The composite z-score in assay [8] is -0.435 and -0.201; in assay [9] it was 0.141 and -0.598; in assay [10] it was -0.416 and 1.32; in assay [11] it was -0.155 and -0.308; in assay [13] it was -0.506 and -0.643; in assay [14] it was -0.222 and -0.176. Besides, the composite z-score in [15] was 0.492 and 0.807; in [16], -0.638 and -0.478; in [17] it was -0.585 and -0.612; in [18], -0.813 and -0.661; in [19], -1.56 and -1.81; in [20], -0.831 and -1.48. In addition, the z-score in assay [2] is 1.71 and 1.54. Also, the composite Z-score in [12] is 0.0022 (inactive) and 0.259 (inactive).
With `CC(=O)OC[C@H]1O[C@H](C#CC(C)(C)C)C=C[C@@H]1OC(C)=O`, the composite z-score was 1.31 in assay [1]; 0.934 in [3]; 0.957 in assay [4]; 0.189 in assay [5]; -0.191 in assay [6]; 0.0596 in assay [7]. Moreover, the composite z-score in assay [8] is -0.433; in [9], 0.852; in assay [10], 1.09; in assay [11], 0.895; in assay [13], 0.116; in [14], -0.0649. Further, the composite z-score in [15] was determined as 0.813; in [16], 1.6; in assay [17] it was 0.164; in assay [18], 1.22; in assay [19], 0.411; in assay [20], 1.09. Besides, the z-score in [2] was -1.94. Also, the composite Z-score in assay [12] is -0.0921 (inactive).
